# CYP2C19 act: activators of human cytochrome P450 2C19; activation factor at 5 µM; 96,000 tested, under 10 active; AID 1025; recombinant CYP2C19, luciferin-H EGE luminescence; stronger effect = higher value; 0 = fully inhibited enzyme, 1 = untreated enzyme; P33261;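 active = activation factor of at least 2 at 5 µM in the primary screen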;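 note: 0 = wells with 2.5 mM tranylcypromine and 1 = vehicle-only wells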
# Target sequence (P33261 whole entry, looked up): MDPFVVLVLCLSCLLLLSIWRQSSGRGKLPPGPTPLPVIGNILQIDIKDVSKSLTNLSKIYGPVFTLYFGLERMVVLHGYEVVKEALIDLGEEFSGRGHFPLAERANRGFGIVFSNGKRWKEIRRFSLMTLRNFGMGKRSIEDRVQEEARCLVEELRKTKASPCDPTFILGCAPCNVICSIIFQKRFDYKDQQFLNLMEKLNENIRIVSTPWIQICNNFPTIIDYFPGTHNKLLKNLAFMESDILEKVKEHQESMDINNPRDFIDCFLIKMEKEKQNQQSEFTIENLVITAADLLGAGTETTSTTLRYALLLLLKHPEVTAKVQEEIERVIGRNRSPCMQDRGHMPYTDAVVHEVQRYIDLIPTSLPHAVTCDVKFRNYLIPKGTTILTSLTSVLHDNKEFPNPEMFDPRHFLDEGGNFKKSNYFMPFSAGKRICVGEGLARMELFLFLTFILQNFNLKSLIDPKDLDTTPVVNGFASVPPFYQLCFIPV
# Cav32 inh: inhibitors of human Cav3.2 T-type calcium channel; O95180; Cav3.2-expressing cells, Fluo-4 calcium fluorescence FDSS; stronger effect = lower value; B-score at 10 µM; 4% of 100,000 active;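 active = single-dose well whose peak fluorescence ratio is a statistical outlier from its plate by either plate-standardised score or position-corrected B-score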
# CYP2C19 inhib: blocks human cytochrome P450 2C19. P33261. CYP2C19 Supersomes, luciferin-H EGE luminescence, 30 min. inhibition, % at 5 µM. 21% of 96,000 active. AID 778;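 active = CYP2C19 inhibition above a set limit at 5 µM in the primary screen, cut at about 50% in these data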;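 note: plate controls were negative control wells for no effect and 2.5 mM tranylcypromine positive control for full effect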
# CYP2C9 act: CYP2C9 (human) activation | recombinant CYP2C9, luciferin-H conversion, luminescence; stronger effect = higher value; factor 1 = untreated enzyme, 0 = blocked | 1.4% of 96,000 active | activation factor at 5 µM | AID 1024;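 active = activation factor of 2 or more for CYP2C9 at a 5 µM dose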;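 note: 0 = sulfaphenazole-blocked wells and 1 = vehicle-only wells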
# CYP2C9 inhib: blocks human cytochrome P450 2C9 | P11712 | CYP2C9 Supersomes, luciferin-H conversion, luminescence | inhibition, % at 5 µM | 20% of 96,000 active | AID 777;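 active = blocking of liver enzyme CYP2C9 beyond about 50% at 5 µM, limit read from the data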
# The depositor's hits bear a star; . = no result given. The list is not random: actives were taken first. Their share in the collection is about 27%.
SMILES,CYP2C19 act,Cav32 inh,CYP2C19 inhib,CYP2C9 act,CYP2C9 inhib
O=C(NCc1nc(-c2ccccc2)no1)c1ccc(Br)o1,0.3,-0.64,72*,0.9,5
c1ccc(CCc2nn3c(Cc4ccccc4)nnc3s2)cc1,0.2,0.31,80*,0.3,73*
c1ccc(C2COC(c3cccs3)=N2)cc1 (stereo unspecified),0.4,-1.6,62*,0.9,8
Cc1ccc(NC(=O)C2CCN(S(=O)(=O)c3c(C)n[nH]c3C)CC2)nc1,1.1,0.14,-6,1.4,-38
Cc1ccc(C)c2[nH]c(=O)c(CN(CC3CCCO3)S(=O)(=O)c3ccc4c(c3)OCCO4)cc12 (stereo unspecified),0.8,-0.4,21,0.4,61*
CN1C(=O)N(C)C2(c3ccccc3)N(C)C(=O)NC12c1ccccc1 (stereo unspecified),1.1,0.44,-8,1,-1
O=C(NCCCN1CCOCC1)C(Sc1ccccc1)c1ccccc1 (stereo unspecified),0.7,1.7,34,1.1,-9
CN1CCN(S(=O)(=O)c2cccc(C(=O)Nc3nc(-c4ccccc4)cs3)c2)CC1,0.8,.,21,0.6,36
C=CCCCCCCCCC(=O)NNC1=CC(=O)CC(C)(C)C1,0.7,-1.1,28,0.5,51*
COC(=O)Cc1cc(=O)[nH]c(Nc2nc3ccccc3o2)n1,0.9,3.5*,10,1,-1
O=C(O)c1ccc2c(c1)C(=O)N(C(Cc1ccc(O)cc1)C(=O)O)C2=O (stereo unspecified),1,0.61,2,1,-4
NC(=O)C1(N2CCCCC2)CCN(CC(=O)Nc2ccccc2-c2ccccc2)CC1,0.6,0.05,40,0.8,17
COc1cccc(C2CC(c3ccccc3)Nc3ncnn32)c1 (stereo unspecified),0.1,0.0068,95*,0.6,44
CCN(CC)S(=O)(=O)c1ccc(NC(=O)CN(c2ccc(OC)cc2OC)S(C)(=O)=O)cc1,0.1,-6.6*,86*,0,100*
CCc1nnc(NC(=O)CSc2nccn2-c2cc(C)cc(C)c2)s1,0.9,-0.025,13,0.4,58*
O=C(CSC(=S)N1CCOCC1)N1N=CCC1c1ccccc1 (stereo unspecified),1,-0.54,0,0.8,15
O=C1OC(C(=O)Nc2nccs2)Cc2ccccc21 (stereo unspecified),0.6,0.42,44,0.6,40
Cc1ccc(S(=O)(=O)NCCN(CCNS(=O)(=O)c2ccc(C)cc2)S(C)(=O)=O)cc1,0.7,-1.6,35,0.6,38
Cc1cc2oc(C(=O)N(Cc3ccccc3)C3CCS(=O)(=O)C3)cc(=O)c2cc1Cl (stereo unspecified),0.4,-0.8,62*,0.2,80*
Nc1c(-c2ccc(Cl)cc2)cnn1-c1cccc(C(F)(F)F)c1,0.8,-0.092,22,1.9,-88
COc1ccc(S(=O)(=O)/N=C2/NC(=O)/C(=C\c3cc(OC)c(OC)cc3[N+](=O)[O-])S2)cc1,0.9,-1.5,14,0,100*
COc1cccc(C(=O)N(Cc2ccco2)Cc2cc3cccc(C)c3[nH]c2=O)c1,0.8,0.33,16,0.6,40
O=C(NCc1ccccc1)NC1CCCCC1,0.8,2.3,22,1,-5
Cc1nn(-c2ccccc2)c(C)c1/C=N/n1c(-c2ccc(C(C)(C)C)cc2)n[nH]c1=S,0.7,-1.2,34,0.2,82*
CCOC(=O)CNc1nc(-c2ccncc2)nc2ccccc12,0.5,0.79,48,0.4,58*
SMILES,CYP2C19 act,Cav32 inh,CYP2C19 inhib,CYP2C9 act,CYP2C9 inhib
Nc1ccccc1N1CCOCC1,1,0.072,1,1,4
COC(=O)c1[nH]c2ccc(C)cc2c1NS(=O)(=O)c1ccc(F)c(C)c1,0.2,.,76*,0.5,52*
O=C(NCCCN1CCOCC1)c1csc2c1CCCC2,1,-0.012,-5,1.2,-21
O=C1C2C3CCCC3=C3CCCC3C2C(=O)N1c1ccc(F)cc1 (stereo unspecified),1,-0.084,2,0.9,6
Cc1cccc(OCc2nnc(SCc3nc4ccccc4c(=O)[nH]3)o2)c1,0.5,0.099,54*,0.5,48
CN(CC(=O)NCCc1ccccc1)S(=O)(=O)c1cccs1,0.4,0.46,58*,0.6,37
CC1CN(c2nnnn2-c2ccccc2)CC(C)O1 (stereo unspecified),0.3,0.079,74*,1,-2
